Results reported in PubChem BioAssay.
Values joined by “and” are separate entries in the source; they are usually repeats but may differ in a detail not shown here. Identical values can stand only once. Results filed as inconclusive are left out. Active and inactive are the calls of the source.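 Rule for the calls, unless noted: active = normalized viability below 100% at a tested concentration; inactive = the rest.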

Columns and labels:
[1] = viability loss in pontine glioma line – cell-based, SU-DIPG-XVII, MIPE5.0, CellTiter-Glo, qHTS, dose response (AID 1347060; cut-off not given, nearly all actives have AC50 up to about 26 µM;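 for AC50: cells exposed to compound for 48 hours before viability readout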); details: CellTiter-Glo ATP luminescence
[2] = viability loss in pontine glioma line – cell-based, SU-DIPG-IV, MIPE4.0, CellTiter-Glo, qHTS, dose response (AID 1347063; cut-off not given, nearly all actives have AC50 up to about 30 µM;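 note: compound exposure lasted 48 hours before the viability readout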); details: CellTiter-Glo ATP luminescence
[3] = viability loss in pontine glioma line – cell-based, SU-DIPG-XIII, MIPE5.0, CellTiter-Glo, qHTS, dose response (AID 1347064; cut-off not given, nearly all actives have AC50 up to about 23 µM;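 for AC50: cells exposed to compound for 48 hours before the viability read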); details: CellTiter-Glo ATP luminescence
[4] = viability loss in pontine glioma line – cell-based, SU-DIPG-XXV, MIPE5.0, CellTiter-Glo, qHTS, dose response (AID 1347065; cut-off not given, nearly all actives have AC50 up to about 26 µM;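 note: cells exposed to compound for 48 hours before ATP readout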); details: CellTiter-Glo ATP luminescence
[5] = growth inhibition of DIPG cells – cell-based, MIPE4.0 library, CellTiter-Glo luminescence, qHTS (AID 1347066; cut-off not given, nearly all actives have AC50 up to about 30 µM;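 note: cells exposed to compound for 48 hours before readout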); details: SU-DIPG-VI viability, CellTiter-Glo ATP luminescence
[6] = JHH-DIPG-1 glioma cell viability, MIPE5.0 library, CellTiter-Glo luminescence, qHTS (AID 1347067; cut-off not given, nearly all actives have AC50 up to about 26 µM;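 note: cells exposed to compound for 48 hours before readout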); details: JHH-DIPG-1 glioma viability, CellTiter-Glo ATP luminescence
[7] = growth inhibition of DIPG cells – cell-based, MIPE5.0 library, qHTS (AID 1347068; cut-off not given, nearly all actives have IC50 up to about 30 µM;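 for IC50: cells exposed to compound for 48 hours before viability readout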); details: SU-DIPG-XXV viability
[8] = viability loss with induced miR-34 in A549 – imaging, A549 dox-inducible miR-34, nuclei and caspase counts, primary screen (AID 1347080;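 active = compounds whose cell count with miR-34 switched on is under 0.7 times the count with it off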); details: A549 miR-34 inducible, Hoechst nuclei count, 48 h
[9] = MELAS cybrid and Rieske KO viability enhancers – cell-based, MELAS cybrids, Rieske KO mouse fibroblasts, CellTiter-Glo, primary screen (AID 1508586;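 active = mean z-score across replicates of 1.96 or higher in either the MELAS or the Rieske mutant cell line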;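 note: z relative to plate mean and SD of compound and empty wells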); details: low glucose
[10] = P. berghei load reduction in hepatocytes – cell-based, HepG2, luciferase luminescence, HepG2 viability, primary screen (AID 624349; in the data active = parasite load remaining mostly below about 12%, no sharp cut-off; inactive = mostly above about 10%;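 note: 100% = mean of DMSO negative control wells on the same plate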); details: P. berghei liver stage in HepG2, luciferase luminescence, concentration not given here; parasite load remaining: stronger effect = lower value; viability: measured here: HepG2 viability without parasites
[11] = compounds altering HSF1 focus formation in cells – imaging, Selleck Cancer Library (AID 1347162; in the data active = plate-normalised HSF1 focus index below about 0.46); details: human cells, HSF1 nuclear foci imaging, at 10 µM; SSMD: measured here: HSF1 foci SSMD mean; cell count: measured here: cell number; plate-normalised HSF1 focus index: stronger effect = lower value
[12] = drug combination growth inhibition, ovarian cancer – cell-based, oncology-focused library, rucaparib conditional, profiling panel (AID 1508598); details: patient-derived ovarian cancer cells, CellTiter-Glo viability, 144 h, stronger effect = lower value
[13] = stronger effect = lower value, cell number ratio, induced over uninduced
[14] = measured here: relative caspase fold change +Dox/-Dox
[15] = measured here: total cells with miR-34 induction, stronger effect = lower value
[16] = measured here: total cells without miR-34 induction
[17] = MELAS cybrid survival, CellTiter-Glo 48 h, stronger effect = higher value
[18] = Rieske KO mouse fibroblast survival, CellTiter-Glo 72 h

COc1cc(F)c(C(C)C)cc1-c1ccc(C(F)(F)F)cc1CN1C(=O)O[C@H](c2cc(C(F)(F)F)cc(C(F)(F)F)c2)[C@@H]1C
inactive: outcome [1] | outcome [2] | outcome [3] | outcome [4] | outcome [5] | outcome [6] | outcome [7]

Cc1cc(Nc2cc(CN3CCOCC3)c3nc(C)c(Cc4ccc(Cl)cc4F)n3n2)n[nH]1
-1.27: z-score [9, 18]
1440: cell count [8, 15]
982: cell count [8, 16]
inactive: fold change [8, 13] 1.46 | z-score [9, 17] -0.366
active: AC50 [1] 1.32 µM | AC50 [2] 11.8 µM | AC50 [3] 10.5 µM | AC50 [4] 1.18 µM | AC50 [5] 23.5 µM | AC50 [6] 3.32 µM | IC50 [7] 8.33 µM
0.647: fold change [8, 14]

Nc1ncc(C(=O)NC2CN(C(=O)C3CC3)C2)c2ccc(-c3cccc(F)c3)nc12
inactive: outcome [1] | outcome [3]

COc1cc2ncnc(Nc3cccc(Cl)c3)c2cc1OC
0.693 and 0.941 and 0.779: fold change [8, 14]
active: AC50 [1] 13.2 µM | AC50 [2] 18.7 µM | AC50 [4] 20.9 µM
0.126: z-score [9, 18]
2650 and 1830 and 6990: cell count [8, 15]
78.3%: viability [10]
2060 and 1800 and 7760: cell count [8, 16]
inactive: parasite load remaining [10] 63.9% | fold change [8, 13] 1.29 and 1.02 and 0.9 | z-score [9, 17] -0.433

COc1ccc(-c2cc3nccn3c(Nc3ncccc3C(N)=O)n2)cc1OC
-0.302: SSMD [11]
inactive: plate-normalised HSF1 focus index [11] 0.994
6940: cell count [11]
active: AC50 [1] 11.8 µM | AC50 [2] 3.32 µM | AC50 [3] 4.68 µM | AC50 [4] 5.25 µM

CNC(=O)c1cc(Oc2ccc(NC(=O)Nc3ccc(Cl)c(C(F)(F)F)c3)c(F)c2)ccn1
1.02: z-score [9, 18]
0.959: fold change [8, 14]
active: AC50 [1] 16.6 µM | AC50 [2] 13.2 µM | AC50 [4] 20.9 µM | AC50 [5] 9.35 µM | IC50 [7] 20.9 µM | viability ([12]; at 0.000305 µM, OCI-C5x cells, without rucaparib) 90.4% | viability ([12]; at 0.00122 µM, OCI-C5x cells, without rucaparib) 90.8% | viability ([12]; at 0.00488 µM, OCI-C5x cells, without rucaparib) 98.5% | viability ([12]; at 0.0195 µM, OCI-C5x cells, without rucaparib) 91.4% | viability ([12]; at 0.0781 µM, OCI-C5x cells, without rucaparib) 88.4% | viability ([12]; at 5 µM, OCI-P5x cells, with rucaparib 20 µM, 100% = cells with rucaparib alone) 80.9%
inactive: fold change [8, 13] 0.87 | z-score [9, 17] -0.38 | viability ([12]; at 0.000305 µM, OCI-C5x cells, with rucaparib 10 µM, 100% = cells with rucaparib alone) 108% | viability ([12]; at 0.000305 µM, OCI-P5x cells, with rucaparib 20 µM, 100% = cells with rucaparib alone) 101% | viability ([12]; at 0.000305 µM, OCI-P5x cells, without rucaparib) 104% | viability ([12]; at 0.00122 µM, OCI-C5x cells, with rucaparib 10 µM, 100% = cells with rucaparib alone) 108% | viability ([12]; at 0.00122 µM, OCI-P5x cells, with rucaparib 20 µM, 100% = cells with rucaparib alone) 109% | viability ([12]; at 0.00122 µM, OCI-P5x cells, without rucaparib) 106% | viability ([12]; at 0.00488 µM, OCI-C5x cells, with rucaparib 10 µM, 100% = cells with rucaparib alone) 109% | viability ([12]; at 0.00488 µM, OCI-P5x cells, with rucaparib 20 µM, 100% = cells with rucaparib alone) 114% | viability ([12]; at 0.00488 µM, OCI-P5x cells, without rucaparib) 109% | viability ([12]; at 0.0195 µM, OCI-C5x cells, with rucaparib 10 µM, 100% = cells with rucaparib alone) 114% | viability ([12]; at 0.0195 µM, OCI-P5x cells, with rucaparib 20 µM, 100% = cells with rucaparib alone) 115% | viability ([12]; at 0.0195 µM, OCI-P5x cells, without rucaparib) 116% | viability ([12]; at 0.0781 µM, OCI-C5x cells, with rucaparib 10 µM, 100% = cells with rucaparib alone) 106% | viability ([12]; at 0.0781 µM, OCI-P5x cells, with rucaparib 20 µM, 100% = cells with rucaparib alone) 115% | viability ([12]; at 0.0781 µM, OCI-P5x cells, without rucaparib) 110% | viability ([12]; at 0.313 µM, OCI-C5x cells, with rucaparib 10 µM, 100% = cells with rucaparib alone) 104% | viability ([12]; at 0.313 µM, OCI-C5x cells, without rucaparib) 102% | viability ([12]; at 0.313 µM, OCI-P5x cells, with rucaparib 20 µM, 100% = cells with rucaparib alone) 115% | viability ([12]; at 0.313 µM, OCI-P5x cells, without rucaparib) 117% | viability ([12]; at 1.25 µM, OCI-C5x cells, with rucaparib 10 µM, 100% = cells with rucaparib alone) 107% | viability ([12]; at 1.25 µM, OCI-C5x cells, without rucaparib) 104% | viability ([12]; at 1.25 µM, OCI-P5x cells, with rucaparib 20 µM, 100% = cells with rucaparib alone) 103% | viability ([12]; at 1.25 µM, OCI-P5x cells, without rucaparib) 117% | viability ([12]; at 5 µM, OCI-C5x cells, with rucaparib 10 µM, 100% = cells with rucaparib alone) 125% | viability ([12]; at 5 µM, OCI-C5x cells, without rucaparib) 105% | viability ([12]; at 5 µM, OCI-P5x cells, without rucaparib) 121%
2900: cell count [8, 16]
2520: cell count [8, 15]
